# Hits are enriched below; roughly 1.9% of the tested compounds scored in any of these assays.
# Pemphigus Ab inh: inhibitors of pemphigus antibody binding to human desmoglein-3 | P32926 | DSG3-coupled beads, scFv-anti-DSG3-GFP binding, flow cytometry; stronger effect = lower value | binding (percent of control), % at 10 µM | actives 0.48% (n = 310,000) | AID 588358;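 active = binding more than 3 SD below its plate's average and above zero; inconclusive = below that plate limit but binding exactly zero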;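 note: hits lower antibody fragment binding to DSG3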
# Target sequence (P32926 whole entry, looked up, the tested form may be a part): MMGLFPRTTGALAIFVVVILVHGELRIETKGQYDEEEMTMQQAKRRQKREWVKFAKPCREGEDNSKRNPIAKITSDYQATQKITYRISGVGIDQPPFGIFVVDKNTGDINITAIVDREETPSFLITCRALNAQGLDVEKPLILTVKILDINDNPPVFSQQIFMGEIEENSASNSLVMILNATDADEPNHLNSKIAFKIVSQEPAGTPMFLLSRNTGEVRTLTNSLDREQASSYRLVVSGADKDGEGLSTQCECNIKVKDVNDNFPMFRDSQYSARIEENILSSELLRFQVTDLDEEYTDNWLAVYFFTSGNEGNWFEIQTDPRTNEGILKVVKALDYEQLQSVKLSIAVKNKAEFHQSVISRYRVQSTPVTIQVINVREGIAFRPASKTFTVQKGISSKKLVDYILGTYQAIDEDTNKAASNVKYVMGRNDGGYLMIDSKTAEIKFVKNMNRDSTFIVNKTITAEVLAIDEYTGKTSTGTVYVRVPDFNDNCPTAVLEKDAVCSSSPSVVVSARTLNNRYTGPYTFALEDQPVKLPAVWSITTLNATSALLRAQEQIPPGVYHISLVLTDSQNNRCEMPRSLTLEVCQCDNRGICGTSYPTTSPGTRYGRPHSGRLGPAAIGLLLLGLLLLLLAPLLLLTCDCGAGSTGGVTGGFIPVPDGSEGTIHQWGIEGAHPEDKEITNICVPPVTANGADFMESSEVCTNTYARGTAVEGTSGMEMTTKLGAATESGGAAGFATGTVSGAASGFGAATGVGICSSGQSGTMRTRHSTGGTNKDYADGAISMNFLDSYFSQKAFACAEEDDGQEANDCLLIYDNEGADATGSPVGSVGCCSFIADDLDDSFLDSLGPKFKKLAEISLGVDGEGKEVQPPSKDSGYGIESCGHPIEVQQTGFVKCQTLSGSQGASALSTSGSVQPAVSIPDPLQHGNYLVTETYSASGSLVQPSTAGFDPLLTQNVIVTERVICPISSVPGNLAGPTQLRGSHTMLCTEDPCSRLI
# N-glyco inh: N-linked glycosylation inhibition. D54 ERlucT glycosylation luciferase reporter, 24 h; percent of 100 nM tunicamycin response. reporter increase, % at 12.5 µM. actives 0.23% (n = 360,000);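 active = mean luciferase reporter signal, scaled so untreated is 0 and the glycosylation-blocking control 100, at or above a set limit in every replicate; inconclusive = mean reaches the limit but not every replicate does; inactive = mean below the limit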;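 note: luciferase carries N-glycosylation sites so blocking glycosylation raises the light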
# ATG4B inhibitor: blocks human ATG4B protease cleavage of LC3 substrate. ATG4B cleavage of LC3-PLA2, NBD-HPC fluorescence, 1 h. inhibition, % at 8.33 µM. actives 0.51% (n = 340,000). AID 504462; in the data active = inhibition above about 40%
# Vif imaging: HIV Vif inhibition; HEK293T cells, Vif self-association by quenched fluorescence, imaging, 24 h; inhibition, % at 7.49 µM; actives 0.35% (n = 340,000); in the data active = inhibition above about 50%, passing the limit was not always enough; inconclusive = no clear call, values can overlap the other calls; inactive = below about 31%
# NSD2 HMT inh: inhibitors of human histone methyltransferase NSD2; AID 743445; NSD2 peptide methylation, AlphaScreen, 120 min; O96028; actives 0.54% (n = 310,000); inhibition, % at 12.5 µM; in the data active = inhibition above about 50%
# CaV13 ICDI inh: Primary screen for inhibitors of IQ motif and Ca2+-dependent inactivation inhibitor domain binding in CACNA1D, Förster resonance energy transfer in living cells, …. HEK cells, CFP/YFP FRET ICDI-IQ, plate reader, 10 min; percent FRET-ratio fall versus neutral wells. inhibition, % at 12.3 µM. actives 0.098% (n = 340,000);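 active = mean replicate inhibition of at least 30% and at least 1% of replicates passing that level; inconclusive = only one of the two criteria is met; inactive = neither criterion is met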
# Numbers stand for hits; . = inactive; ? = inconclusive; / = no result shown.
SMILES,Pemphigus Ab inh,N-glyco inh,ATG4B inhibitor,Vif imaging,NSD2 HMT inh,CaV13 ICDI inh
O=c1c2ccccc2nc(SCc2ccc([N+](=O)[O-])cc2)n1-c1ccc(Cl)cc1,.,.,.,.,.,.
O=C(O)c1cccc(NC(=S)N/N=C/c2ccccc2OCc2ccc(Br)cc2)c1,.,.,.,.,.,.
COc1ccc(C2=NOC(C(=O)Nc3ccc(C(C)=O)cc3)C2)cc1OC (stereo not drawn),.,.,.,.,.,.
O=C(Nc1ccc(Cl)cc1)c1cccs1,.,.,.,.,.,/
O=C(O)c1cc2c([nH]c1=O)CCCC2,.,.,.,.,.,.
Oc1ccc(Nc2nnc(-c3ccc(O)cc3)c3ccccc23)cc1,.,.,.,.,/,.
CCN(C(=O)COC(=O)CNC(=O)c1ccc(C)cc1)c1c(N)n(Cc2ccccc2)c(=O)[nH]c1=O,/,.,.,.,122.3,.
CC1CCCN(C(=O)C2CCN(Cc3ccc4c(c3)OCO4)CC2)C1 (stereo not drawn),.,.,.,.,.,.
Cc1ccc(CN2CCN(/N=C/C(Br)=C\c3ccccc3)CC2)cc1,83,.,.,.,.,.
CCn1c(C)nc2cc(C(=O)NNC(=O)CCC3CCCCC3)ccc21,63,.,.,.,.,/
Oc1ccc(/C=N/NC(=S)Nc2cccnc2)cc1O,.,.,.,.,75,.
Cc1nc(NC(=O)COc2ccc(Cl)cc2)sc1C(=O)N(C)C,/,/,/,/,.,.
COc1ccc2c(c1)[C@H]1[C@H](CO2)[C@H](c2ccccc2)[C@]2(C)C(=O)Nc3ccc(Cl)cc3C(=O)N12,.,40.0,.,.,/,.
N=C1/C(=C\c2ccc(SCc3ccccc3)o2)C(=O)N=C2SC(CC(=O)N3CCOCC3)=NN12,.,.,.,.,.,.
C/C(=N/NC(=O)c1cccs1)c1ccc(NC(=O)COc2ccc(Cl)cc2Cl)cc1,.,40,.,?,.,.
NC(=O)c1ccc(NC(=O)COC(=O)/C=C/c2ccc(Br)o2)cc1,.,.,.,.,.,.
COC(=O)C(C(=O)OC)C(c1ccccc1)C(C(=O)c1ccccc1)[N+](=O)[O-] (stereo not drawn),.,.,.,53,.,.
CCN1C=C(Cc2cccs2)C2=C(C1)C(c1cccs1)C(C#N)=C(N)O2 (stereo not drawn),.,.,.,.,.,.
Cc1cc(C)nc(Nc2ccc(O)cc2)n1,.,.,.,/,.,.
Cc1n[nH]c(=S)n(NC(=O)/C=C/C(=O)Nn2c(=S)[nH]nc(C)c2=O)c1=O,36,.,.,.,.,.
CCC(CC)C(=O)Nc1nnc(S(=O)(=O)N2c3ccccc3CC2C)s1 (stereo not drawn),-14,.,.,.,/,.
Cc1ccc(C)c(-n2c(Cc3cc(=O)[nH]c(=O)[nH]3)nnc2SC(C)C)c1,.,.,.,.,/,38.9
COc1cc(CCC(=O)Nc2nnc(C)s2)cc(OC)c1OC,.,33,.,.,.,.
O=C(N/N=C/c1ccc(Cl)cc1)c1sccc1OCc1ccc(F)cc1,.,33,.,.,.,.
O=C(COc1ccccc1)Nc1ncc2c(n1)CCCC2=O,.,.,.,.,.,/
SMILES,Pemphigus Ab inh,N-glyco inh,ATG4B inhibitor,Vif imaging,NSD2 HMT inh,CaV13 ICDI inh
O=C(CC(c1ccccc1)c1ccccc1)Nc1ccc(Cl)cn1,.,.,.,.,.,.
COc1ccc(-c2cc(C3CC3)nc(SCC(=O)c3cccs3)c2C#N)cc1,.,.,.,.,.,.
CCCc1cc(=O)oc2cc(OCC(=O)N(C)C)c(Cl)cc12,2.6,.,.,.,.,.
CC(C)c1ccc(NC(=O)C2CC(=O)N(C(C)C)C2)cc1 (stereo not drawn),/,.,.,.,.,.
COc1cc(-c2c(-c3cc(OC)c(OC)c(OC)c3)noc2C)ccc1F,/,/,.,/,/,.
CCc1ccc(CCC(=O)Nc2nnc(C)s2)o1,.,.,.,55,.,.
CCC(CC)C(=O)Nc1nnc(S(=O)(=O)N2CCc3ccccc32)s1,.,.,.,.,/,.
COc1ccc(C(=O)OCCN2CCN(C3=NS(=O)(=O)c4ccccc43)CC2)cc1OC,.,.,.,.,.,.
COC(=O)c1cc(C)ccc1OCc1ccc([N+](=O)[O-])cc1,.,.,.,82,.,.
CCNC(=O)CP(=O)(c1ccccc1)c1ccccc1,73,.,.,.,.,/
CCCCCn1c(=O)[nH]c2cc(C(=O)O)ccc2c1=O,.,.,.,.,.,.
COc1cc(C(=O)NCC2CCCO2)ccc1OCc1ccc(Cl)cc1 (stereo not drawn),.,.,.,.,.,.
Cc1ccc(C2=NOC(C)(c3nnc(-c4ccncc4)o3)C2)cc1 (stereo not drawn),.,.,.,135.0,/,.
CCC(C)NC(=O)Cn1c(=O)n(-c2ccccc2)c(=O)c2ccc(C(=O)NCc3ccco3)cc21 (stereo not drawn),.,.,.,61,.,.
CCCC(=O)Nc1nc(C)c(-c2csc(Nc3cc(OC)ccc3OC)n2)s1,.,.,.,.,/,.
COCCCNC(=O)c1ccc2c(=O)n(Cc3ccc4c(c3)OCO4)c(=S)[nH]c2c1,.,.,.,.,.,.
Cc1n[nH]c(=S)n(NC(=O)CC(=O)Nn2c(=S)[nH]nc(C)c2=O)c1=O,.,.,.,.,.,.
Cc1ccc(CNC(=O)C2(NC(=O)Nc3ccc(C)cc3)CCCCC2)cc1,.,.,.,/,.,/
COc1ccc(NC(=O)COC(=O)CCc2nc3ccccc3c(=O)[nH]2)c(OC)c1,.,.,.,.,.,.
C=C[C@@]1(C)CC(=O)[C@]2(O)[C@@]3(C)[C@@H](O)CCC(C)(C)[C@@H]3[C@H](O)[C@H](OC(C)=O)[C@@]2(C)O1,.,.,.,75,/,.
CCOC(=O)c1c(NC(=S)NC(C)=O)sc(C)c1C,71,.,.,.,.,.
CC(O)C(NS(=O)(=O)c1ccc(Cl)cc1)C(=O)OCC(=O)c1ccc2c(c1)NC(=O)CO2 (stereo not drawn),.,.,.,.,.,.
O=C1/C(=C/c2cccs2)COc2ccccc21,.,.,.,.,.,.
Cc1noc(C)c1S(=O)(=O)N1CCCC(C(=O)NCC2CCCO2)C1 (stereo not drawn),/,.,.,.,/,.
CC1Cc2ccccc2N1C(=O)COC(=O)c1ccccc1NCCO (stereo not drawn),.,.,.,66,.,.
Clc1ccc(-c2ccc(C=Nc3ccc(N4CCOCC4)cc3)o2)c(Cl)c1,27,.,.,.,.,.
